# Measurements as given in PubChem BioAssay (NCATS).
# Results filed as inconclusive are left out. A call without a number means that no potency is given here. The source made the active and inactive calls. Unless noted, calls follow the shape of the dose curve; as a rule, active = well fitted curve in the direction sought with a large enough effect; inconclusive = small, poorly fitted or top-dose-only effect, or another doubt; inactive = no such curve, though single readings can be large; an effect the other way counts as inactive or inconclusive.
# Assays:
# [1] = target: Cytochrome P450 1A2 (Homo sapiens) (UniProt P05177); assay: p450-cyp1a2 (AID 410; calls by dose curve)
# Chain of Cytochrome P450 1A2 (Homo sapiens) (P05177 whole entry, looked up): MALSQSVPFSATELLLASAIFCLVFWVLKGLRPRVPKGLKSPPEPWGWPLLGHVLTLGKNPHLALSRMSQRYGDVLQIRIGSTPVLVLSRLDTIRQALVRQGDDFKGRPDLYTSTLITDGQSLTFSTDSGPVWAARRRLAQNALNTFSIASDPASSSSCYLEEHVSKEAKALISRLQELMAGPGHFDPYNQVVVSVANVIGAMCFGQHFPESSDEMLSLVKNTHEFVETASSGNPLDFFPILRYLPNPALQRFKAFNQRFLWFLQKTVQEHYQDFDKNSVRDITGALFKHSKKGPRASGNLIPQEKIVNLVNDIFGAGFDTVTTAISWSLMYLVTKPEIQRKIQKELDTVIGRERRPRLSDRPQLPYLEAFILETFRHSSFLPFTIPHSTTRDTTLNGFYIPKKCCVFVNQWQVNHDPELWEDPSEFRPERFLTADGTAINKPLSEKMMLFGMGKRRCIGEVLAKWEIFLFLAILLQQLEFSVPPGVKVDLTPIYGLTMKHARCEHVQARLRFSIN
# In short: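 O-Demethylation of luciferin 6' methyl ether by human CYP1A2 is monitored as luciferase luminescence. Substrate sits at Km (100uM); enzyme is 20nM. Values are scaled to 57 uM furafylline as maximal inhibition.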
# [2] = target: Cytochrome P450 3A4 (Homo sapiens) (UniProt P08684); assay: qHTS Assay for Activators of Cytochrome P450 3A4 (AID 885); also: potency is read from the fitted curve at half-maximal effect; nearly all actives have a fitted effect of over 65% in size
# Chain of Cytochrome P450 3A4 (Homo sapiens) (P08684 whole entry, looked up): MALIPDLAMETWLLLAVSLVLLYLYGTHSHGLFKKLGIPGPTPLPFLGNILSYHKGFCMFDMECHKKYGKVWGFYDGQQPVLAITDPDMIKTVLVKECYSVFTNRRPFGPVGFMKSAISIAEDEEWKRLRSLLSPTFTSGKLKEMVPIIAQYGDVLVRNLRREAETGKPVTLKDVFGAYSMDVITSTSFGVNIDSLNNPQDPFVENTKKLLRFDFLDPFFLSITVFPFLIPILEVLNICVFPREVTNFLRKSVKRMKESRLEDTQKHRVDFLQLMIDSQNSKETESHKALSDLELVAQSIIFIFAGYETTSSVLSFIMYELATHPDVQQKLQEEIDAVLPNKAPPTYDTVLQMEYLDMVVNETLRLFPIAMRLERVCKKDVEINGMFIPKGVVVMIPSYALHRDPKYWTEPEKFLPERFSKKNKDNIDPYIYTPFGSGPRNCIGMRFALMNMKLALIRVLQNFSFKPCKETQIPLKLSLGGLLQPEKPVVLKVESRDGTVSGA
# In short: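 Luminescent readout of luciferin formed from 25 uM Luciferin-PPXE (KM level) by 20 nM CYP3A4 in 200 mM KPO4, with 60 min NADPH-driven reaction at room temperature after 10 min compound exposure. Ketoconazole (57 uM) defined 100% inhibition.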
# [3] = target: Cytochrome P450 2D6 (Homo sapiens) (UniProt P10635); assay: qHTS Assay for Inhibitors and Substrates of Cytochrome P450 2D6 (AID 891); also: potency is read from the fitted curve at half-maximal effect; nearly all actives have a fitted effect of over 60% in size
# Chain of Cytochrome P450 2D6 (Homo sapiens) (P10635 whole entry, looked up): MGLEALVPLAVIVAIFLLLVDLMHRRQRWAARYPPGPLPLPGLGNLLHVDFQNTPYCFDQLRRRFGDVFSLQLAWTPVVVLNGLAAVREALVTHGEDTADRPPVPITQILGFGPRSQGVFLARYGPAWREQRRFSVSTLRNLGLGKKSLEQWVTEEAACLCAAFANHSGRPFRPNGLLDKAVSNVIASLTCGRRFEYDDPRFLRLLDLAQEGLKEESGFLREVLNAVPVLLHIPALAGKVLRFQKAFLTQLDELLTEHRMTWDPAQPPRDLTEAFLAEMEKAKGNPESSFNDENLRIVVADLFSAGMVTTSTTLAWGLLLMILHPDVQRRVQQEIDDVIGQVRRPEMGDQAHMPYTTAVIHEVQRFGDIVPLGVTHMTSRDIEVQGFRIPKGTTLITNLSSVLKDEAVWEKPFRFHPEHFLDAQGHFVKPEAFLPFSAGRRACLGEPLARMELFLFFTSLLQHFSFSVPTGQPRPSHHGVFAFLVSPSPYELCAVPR
# In short: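 Luminescent read-out of luciferin formed by 5 nM human CYP2D6 demethylating 30 uM Luciferin-ME EGE (Km level) over 60 min at room temperature after NADPH regeneration addition. Data normalized to full inhibition by 1.43 uM quinidine.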
# [4] = qHTS Assay for Lipid Storage Modulators (AID 1519; calls by dose curve); details: Drosophila S3 cells, BODIPY lipid droplet/cell ratio, laser cytometry, cells loaded with oleic acid
# In short: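 Cells seeded at 5,000 per well were treated with compounds over a concentration series and loaded with oleic acid (400 uM, as added). Lipid droplet fluorescence (488 nm excitation, 500-530 nm channel) was read by laser-scanning cytometry and normalized to 20 uM Triacsin C.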
# [5] = target: ATP-dependent 6-phosphofructokinase (Trypanosoma brucei brucei) (UniProt O15648); assay: qHTS Assay to Find Inhibitors of T. brucei phosphofructokinase: hit validation (AID 492961);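 also: luminescence reports ADP formed as PFK phosphorylates fructose-6-phosphate with ATP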
# Chain of ATP-dependent 6-phosphofructokinase (Trypanosoma brucei brucei) (O15648 whole entry, looked up): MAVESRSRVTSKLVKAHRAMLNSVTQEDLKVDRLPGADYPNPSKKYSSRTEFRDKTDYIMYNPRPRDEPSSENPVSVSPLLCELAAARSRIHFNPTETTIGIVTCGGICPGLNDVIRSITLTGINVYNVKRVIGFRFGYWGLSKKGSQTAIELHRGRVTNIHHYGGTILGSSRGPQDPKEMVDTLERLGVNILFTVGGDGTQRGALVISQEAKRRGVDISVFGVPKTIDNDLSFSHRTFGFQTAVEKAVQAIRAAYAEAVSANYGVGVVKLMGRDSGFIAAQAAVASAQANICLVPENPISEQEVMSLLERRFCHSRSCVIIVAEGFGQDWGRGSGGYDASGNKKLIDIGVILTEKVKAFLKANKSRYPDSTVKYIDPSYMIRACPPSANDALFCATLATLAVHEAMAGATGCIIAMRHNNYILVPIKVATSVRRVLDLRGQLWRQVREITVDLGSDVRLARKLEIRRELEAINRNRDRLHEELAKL
# In short: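 Percent activity derived from corrected luminescence, normalized between 0x and 1x enzyme controls, then fitted to concentration-response curves. Conditions: 1.25 nM PFK, 0.1 mM ATP, 0.5 mM F6P, 45 min RT.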
# [6] = target: Ubiquitin carboxyl-terminal hydrolase 1 (Homo sapiens) (UniProt O94782); assay: Inhibitors of USP1/UAF1: Pilot qHTS (AID 504865);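 also: rhodamine fluorescence freed from ubiquitin-rhodamine substrate followed over time; top concentration of the series differs between compounds; nearly all actives have a fitted effect of over 35% in size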
# Chain of Ubiquitin carboxyl-terminal hydrolase 1 (Homo sapiens) (O94782 whole entry, looked up): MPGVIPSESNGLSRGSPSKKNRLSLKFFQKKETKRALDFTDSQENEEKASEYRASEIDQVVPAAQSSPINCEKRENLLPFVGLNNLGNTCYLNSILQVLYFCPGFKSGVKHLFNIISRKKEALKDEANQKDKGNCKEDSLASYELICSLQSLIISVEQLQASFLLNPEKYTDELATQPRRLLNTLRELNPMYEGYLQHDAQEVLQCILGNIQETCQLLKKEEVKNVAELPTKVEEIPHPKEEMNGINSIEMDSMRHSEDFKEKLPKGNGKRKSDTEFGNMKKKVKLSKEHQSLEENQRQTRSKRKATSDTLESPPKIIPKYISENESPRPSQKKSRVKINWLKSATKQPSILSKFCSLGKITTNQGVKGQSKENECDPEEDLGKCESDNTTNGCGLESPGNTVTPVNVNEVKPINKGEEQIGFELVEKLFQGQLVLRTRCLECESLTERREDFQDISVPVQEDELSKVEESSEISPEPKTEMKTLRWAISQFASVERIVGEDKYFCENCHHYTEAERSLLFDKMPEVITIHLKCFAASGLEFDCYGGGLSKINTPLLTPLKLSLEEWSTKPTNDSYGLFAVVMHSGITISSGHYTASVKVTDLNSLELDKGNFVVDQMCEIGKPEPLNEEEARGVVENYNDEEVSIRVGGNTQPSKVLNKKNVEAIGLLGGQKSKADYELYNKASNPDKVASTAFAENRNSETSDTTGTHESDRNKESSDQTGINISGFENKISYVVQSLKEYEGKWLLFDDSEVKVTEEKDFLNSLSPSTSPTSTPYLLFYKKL
# In short: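 USP1/UAF1 complex (1nM) preincubated with compound 15 min at room temperature, then Ub-Rho substrate (150nM final) added. Fluorescence read kinetically at 480/540 nm, 6 reads every 60 seconds. Buffer: 50mM HEPES pH 7.8, 0.5mM EDTA, 0.1 mg/ml BSA, 1mM TCEP, 0.01% Tween-20.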
# [7] = target: DNA dC->dU-editing enzyme APOBEC-3G (Homo sapiens) (UniProt Q9HC16); assay: qHTS for inhibitors of Vif-A3G interactions: Validation (AID 588379)
# Chain of DNA dC->dU-editing enzyme APOBEC-3G (Homo sapiens) (Q9HC16 whole entry, looked up): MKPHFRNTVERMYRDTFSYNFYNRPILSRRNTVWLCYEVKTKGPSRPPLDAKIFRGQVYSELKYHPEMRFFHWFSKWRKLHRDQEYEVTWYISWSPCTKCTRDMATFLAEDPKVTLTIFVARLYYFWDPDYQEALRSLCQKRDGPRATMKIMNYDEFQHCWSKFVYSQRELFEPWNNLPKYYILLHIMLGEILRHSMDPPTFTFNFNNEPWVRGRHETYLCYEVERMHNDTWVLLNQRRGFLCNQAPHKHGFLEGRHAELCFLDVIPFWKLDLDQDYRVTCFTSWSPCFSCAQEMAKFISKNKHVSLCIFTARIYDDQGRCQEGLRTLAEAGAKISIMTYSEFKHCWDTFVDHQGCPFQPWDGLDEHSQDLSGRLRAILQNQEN
# In short: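 Yellow fluorescence (Ex 488, Em 500-530) of Vif-coexpressing HeLa A3G-eYFP cells, scanned by Acumen cytometer, reports blocked A3G degradation. Cells plated at 700/well overnight at 37 deg C before compound addition, then a further overnight compound incubation at 37 deg C.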
# [8] = target: Luciferin 4-monooxygenase (Photinus pyralis) (UniProt P08659); assay: Biochemical firefly luciferase enzyme assay for NPC (AID 624030);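 also: purified P. pyralis luciferase at 10 nM with luciferin and ATP substrate; nearly all actives have a fitted effect of over 70% in size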
# Chain of Luciferin 4-monooxygenase (Photinus pyralis) (P08659 whole entry, looked up): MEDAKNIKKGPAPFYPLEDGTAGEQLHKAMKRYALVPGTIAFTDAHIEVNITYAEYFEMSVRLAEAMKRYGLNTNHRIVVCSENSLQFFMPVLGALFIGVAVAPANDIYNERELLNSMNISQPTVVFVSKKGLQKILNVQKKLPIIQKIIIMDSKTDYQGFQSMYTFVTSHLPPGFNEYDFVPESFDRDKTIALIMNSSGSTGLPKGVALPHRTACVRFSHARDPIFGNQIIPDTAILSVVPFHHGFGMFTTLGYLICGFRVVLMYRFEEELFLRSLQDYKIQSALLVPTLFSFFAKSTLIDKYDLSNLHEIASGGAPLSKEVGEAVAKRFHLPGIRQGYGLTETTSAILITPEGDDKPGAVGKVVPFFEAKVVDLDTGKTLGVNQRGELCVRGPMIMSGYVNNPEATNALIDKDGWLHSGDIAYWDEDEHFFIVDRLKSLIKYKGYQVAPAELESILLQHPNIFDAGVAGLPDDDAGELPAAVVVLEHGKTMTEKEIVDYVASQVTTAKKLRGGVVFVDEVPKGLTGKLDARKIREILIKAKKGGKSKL
# In short: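 Counter-screen for direct inhibition of the luciferase enzyme by approved-drug library compounds, run at 10 nM enzyme in 50 mM Tris acetate (final). Luminescence was read within 5 min of enzyme-buffer addition and normalized to PTC124 versus DMSO (0%).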
# [9] = S16 Schwann cell viability assay (CellTiter-Glo assay) (AID 624031);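 also: cellular ATP luminescence as a viability measure; nearly all actives have a fitted effect of over 70% in size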
# In short: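 Native S16 rat Schwann cells in DMEM/10% FBS without phenol red were incubated overnight, then exposed to compounds for 24 h at 37 °C/5% CO2. Viability was read as ATP luminescence (CellTiter-Glo), normalized to no-cell wells and DMSO (0%).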
# [10] = S16 Schwann cell PMP22 intronic element firefly luciferase assay (AID 624032); also: potency is read from the fitted curve at half-maximal effect; nearly all actives have a fitted effect of over 30% in size
# In short: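 Rat S16 Schwann cells stably carrying a PMP22 intronic element-driven Fluc reporter were seeded overnight, then exposed to compounds for 24 h at 37 °C. Luminescence was normalized to PTC124 (positive control) and DMSO (0% activity).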
# [11] = S16 Schwann cell PMP22 intronic element beta-lactamase assay (AID 624044; calls by dose curve; also: nearly all actives have a fitted effect of over 15% in size)
# In short: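 Beta-lactamase reporter under a PMP22 intronic regulatory element in stable S16 rat Schwann cells; 24 h compound exposure. 460 nm blue signal normalized between DMSO (0%) and potassium clavulanate, with 535 nm FRET tracking viability; curves classed by r2 and response.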
# [12] = test system: Zika virus NS2B-NS3 protease; assay: Primary screen GU AMC qHTS for Zika virus inhibitors (AID 1347154); also: nearly all actives have a fitted effect of over 70% in size
# In short: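 Unlinked Zika NS2B hydrophilic domain/NS3 protease domain noncovalent complex (25 nM final) in 10 mM Tris-HCl pH 8.0, 0.01% Tween 20, with AMC peptide substrate. Fluorescence (ex 340, em 450 nm) change over 15 min, room temperature; percent inhibition fitted to 4-parameter Hill equation.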
# [13] = Counterscreen qHTS for small molecule stabilizers of the endoplasmic reticulum resident proteome: GLuc-NoTag assay (AID 1508627); also: potency is read from the fitted curve at half-maximal effect
# In short: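 Secreted GLuc lacking the SERCaMP modification is measured in SH-SY5Y cells exposed to compound for 19 h and then to thapsigargin (100 nM, 4 h) to deplete ER calcium; hits retested at 11 concentrations, up to 76.6 uM.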
# [14] = Confirmatory qHTS for small molecule stabilizers of the endoplasmic reticulum resident proteome: Secreted ER Calcium Modulated Protein (SERCaMP) assay (AID 1508628); also: potency is read from the fitted curve at half-maximal effect; nearly all actives have a fitted effect of over 40% in size
# In short: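 Reporter secretion upon ER calcium depletion (100 nM thapsigargin, 4 h, 37C) is measured as medium luminescence with coelenterazine, after 16 h compound pretreatment of SH-SY5Y-GLuc-SERCaMP cells; primary at three concentrations up to 38.3 uM, follow-up at 11 (up to 76.6 uM).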
# [15] = Cell Viability qHTS for small molecule stabilizers of the endoplasmic reticulum resident proteome (AID 1508629); details: cell viability counter-screen, 100 nM thapsigargin for final 4 h;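 also: potency is read from the fitted curve at half-maximal effect; compound exposure about 46 h in total before the viability read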
# 3D7 = assay: qHTS profiling for inhibitors of Plasmodium falciparum proliferation (AID 504749); also: nearly all actives have a fitted effect of over 60% in size; details: P. falciparum in erythrocytes, SYBR Green DNA, 72 h; series mostly up to 28.7 µM
# In short: (§1)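 Quantitative HTS: compounds pinned into medium, infected erythrocytes added (0.3% parasitemia, 2.5% hematocrit), 72 h culture at 37 C under 5% CO2. Saponin/Triton lysis with SYBR Green I, overnight RT, then fluorescence read.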
# AA1029 = assay: as above; details: P. falciparum in erythrocytes, SYBR Green DNA, 72 h; series mostly up to 28.7 µM
# In short: as §1
# AS120 = assay: as above; details: P. falciparum in erythrocytes, SYBR Green DNA, 72 h; series mostly up to 28.7 µM
# In short: as §1
# ATS189 = assay: as above; details: P. falciparum in erythrocytes, SYBR Green DNA, 72 h; series mostly up to 28.7 µM
# In short: as §1
# ATS95 = assay: as above; details: P. falciparum in erythrocytes, SYBR Green DNA, 72 h; series mostly up to 28.7 µM
# In short: as §1
# C2A = assay: as above; details: P. falciparum in erythrocytes, SYBR Green DNA, 72 h; series mostly up to 28.7 µM
# In short: as §1
# CP185 = assay: as above; details: P. falciparum in erythrocytes, SYBR Green DNA, 72 h; series mostly up to 28.7 µM
# In short: as §1
# CP191 = assay: as above; details: P. falciparum in erythrocytes, SYBR Green DNA, 72 h; series mostly up to 28.7 µM
# In short: as §1
# CP192 = assay: as above; details: P. falciparum in erythrocytes, SYBR Green DNA, 72 h; series mostly up to 28.7 µM
# In short: as §1
# CP194 = assay: as above; details: P. falciparum in erythrocytes, SYBR Green DNA, 72 h; series mostly up to 28.7 µM
# In short: as §1
# CP201 = assay: as above; details: P. falciparum in erythrocytes, SYBR Green DNA, 72 h; series mostly up to 28.7 µM
# In short: as §1
# CP203 = assay: as above; details: P. falciparum in erythrocytes, SYBR Green DNA, 72 h; series mostly up to 28.7 µM
# In short: as §1
# CP215 = assay: as above; details: P. falciparum in erythrocytes, SYBR Green DNA, 72 h; series mostly up to 28.7 µM
# In short: as §1
# CP217 = assay: as above; details: P. falciparum in erythrocytes, SYBR Green DNA, 72 h; series mostly up to 28.7 µM
# In short: as §1
# CP237 = assay: as above; details: P. falciparum in erythrocytes, SYBR Green DNA, 72 h; series mostly up to 28.7 µM
# In short: as §1
# CP238 = assay: as above; details: P. falciparum in erythrocytes, SYBR Green DNA, 72 h; series mostly up to 28.7 µM
# In short: as §1
# CP247 = assay: as above; details: P. falciparum in erythrocytes, SYBR Green DNA, 72 h; series mostly up to 28.7 µM
# In short: as §1
# CP252 = assay: as above; details: P. falciparum in erythrocytes, SYBR Green DNA, 72 h; series mostly up to 28.7 µM
# In short: as §1
smiles,measurement,setting,value
CCN(CC)CCO[C@H]1CC[C@@]2(C)C(=CC[C@@H]3[C@H]2CC[C@]2(C)C(=O)CC[C@H]32)C1,Potency,[1],inactive
same,Potency,[2],15.8 µM (active)
same,Potency,[3],0.0794 µM (active)
same,"activity change, negative = inhibition",[4]; at 57.5 µM (top of the series),-3.37% (inactive)
same,max response,[4]; measured here: cell count channel max response,16%
same,max response,[4]; measured here: lipid channel max response,11.9%
same,Potency,[5],inactive
same,Potency,[6],inactive
same,Potency,[7],inactive
same,Potency,[8],inactive
same,Potency,[9],inactive
same,Potency,[10],9.07 µM (active)
same,Potency,[11],inactive
same,Potency,[12],inactive
same,Potency,[13],25.1 µM (active)
same,Potency,[14],31.6 µM (active)
same,Potency,[15],12.6 µM (active)
same,Potency,3D7,inactive
same,Potency,AA1029,inactive
same,Potency,AS120,inactive
same,Potency,ATS189,inactive
same,Potency,ATS95,inactive
same,Potency,C2A,inactive
same,Potency,CP185,inactive
same,Potency,CP191,inactive
same,Potency,CP192,inactive
same,Potency,CP194,inactive
same,Potency,CP201,inactive
same,Potency,CP203,inactive
same,Potency,CP215,inactive
same,Potency,CP217,inactive
same,Potency,CP237,inactive
same,Potency,CP238,inactive
same,Potency,CP247,inactive
same,Potency,CP252,inactive
